# Experimental data as given in PubChem BioAssay AID1259313 (Sanford-Burnham Center for Chemical Genomics, 2017).
# The whole screen tested about 340,000 compounds, of which about 8,500 (2.5%) were called active. This excerpt belongs to a sample that is enriched for actives. Values without a mark were called inactive.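 How the source made its calls: active means melting temperature shift of at least 10% of the positive control shift, at one fixed dose; inactive means the rest.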
# System: Glutamate receptor ionotropic, NMDA 3A (GRIN3A) ligand-binding domain
# Test: binders of NR3A ligand-binding domain, primary screen, biophysical, differential scanning fluorimetry, uHTS (AID 1259313)
# Conditions: NR3A LBD differential scanning fluorimetry, at 25 µM, hits give high values, 0% = protein alone, 100% = glycine-bound protein
row,SMILES,Tm shift relative to glycine control
1,COc1cc(OC)cc(C(=O)NC(C(=O)N2CCC2)C(C)C)c1 (stereo unspecified),-1.01%
2,COC(=O)c1cn(CC(=O)NCc2cccs2)c2ccccc12,11.7% (active)
3,Cc1nc2cc(C(F)(F)F)ccc2n1CCNc1nc(-c2cc(Cl)c(N)c(Cl)c2)cs1,-2.53%
4,Cc1csc2nc(O)c(C(=O)NCCN3CCOCC3)c(=O)n12,1.24%
5,COc1ccc(C2C(C#N)=C(N)Oc3cc(N)ccc32)cc1OC (stereo unspecified),-4.08%
6,O=C(CN1C(=O)c2cccnc2Oc2ccc(Cl)cc21)NCCc1ccccc1,0.65%
7,O=C(Nc1ccc(F)cc1)c1cc2c(s1)CCCC2,6.13%
8,O=C(CSc1nn(-c2ccc(F)cc2)c(=S)s1)NC1CCS(=O)(=O)C1 (stereo unspecified),-1.94%
9,Nc1nc(SCc2ccc([N+](=O)[O-])cc2)c2ncn(C3OC(CO)C(O)C3O)c2n1 (stereo unspecified),1.21%
10,O=C(O)C1CCCCC1C(=O)N1CCN(S(=O)(=O)c2ccc(F)cc2)CC1 (stereo unspecified),14.4% (active)
11,CCCCn1c(N)c(N(CCOC)C(=O)c2cccc(OCc3ccccc3)c2)c(=O)[nH]c1=O,1.68%
12,CCc1ccc(NC(=O)N2CCc3ccccc3C2)cc1,-0.69%
13,Cc1ccc(-n2c(Cc3cccs3)nnc2SCC(=O)OC(C)C)cc1,-1.71%
14,Cc1cccc(C(=O)Nc2ccc(C(=O)/C=C/c3cccs3)cc2)c1,29.2% (active)
15,CC(C)NC(=O)CCCn1c(=S)[nH]c2cc3c(cc2c1=O)OCO3,-1.68%
16,Cc1ccccc1-n1c(C)cc(/C=C2\NC(=O)NC2=O)c1C,-2.81%
17,O=C(COc1ccc(-n2cnnn2)cc1)Nc1ccccc1Cl,-3.66%
18,Cn1c(Cc2cccc3ccccc23)nnc1SCC(=O)N1CCN(c2cccc(Cl)c2)CC1,5.43%
19,O=C(CSc1nnc(COc2ccc(Cl)cc2)n1Cc1ccco1)N1CCNC1=O,14.1% (active)
20,Cc1cc(C)c(OCC(=O)N(Cc2cccs2)C2CCS(=O)(=O)C2)c(C)c1 (stereo unspecified),-2.05%
21,O=C(CCC(=O)Nc1ccccc1)N/N=C/c1ccccc1F,0.57%
22,O=C(NC1(C(F)(F)F)NC(=O)N(C2CCCCC2)C1=O)c1ccco1 (stereo unspecified),1.55%
23,Cc1cc(C)cc(OCC(=O)NNC(=O)c2cc3ccccc3oc2=O)c1,2.22%
24,COc1ccc(Br)cc1/C=N/NC(=O)c1cccc(S(=O)(=O)N2CCOCC2)c1,-9.01%

row,SMILES,Tm shift relative to glycine control
1,Cc1[nH]c2ccccc2c1C(=O)COC(=O)c1c(-c2ccccc2)noc1C,18.8% (active)
2,O=c1ccn([C@@H]2O[C@H](CNS(=O)(=O)c3cc4ccccc4s3)[C@@H](O)[C@H]2O)c(=O)[nH]1,-1.03%
3,NC(=O)C[C@@H]1NC(=O)CNC(=O)c2cc([N+](=O)[O-])cc(I)c2NCCC(C(N)=O)NC1=O (stereo partly specified),-1.1%
4,O=C(Oc1ccc(F)cc1)N1CCOCC1,1.08%
5,Cc1ccc(C(=O)NC2CCCC(C)C2C)cc1S(=O)(=O)N1CCCCC1 (stereo unspecified),20.8% (active)
6,COC(=O)Nc1ncc(CN2CCCCC2)s1,0.99%
7,COCCNC(=O)Cn1cc(C(=O)c2cccs2)c2ccccc21,4.81%
8,c1c2c(cc3sc(N4CCCCC4)nc13)OCCO2,8.4%
9,O=C(CO/N=C/c1ccc(OC(F)F)cc1)NCc1ccc(F)cc1,-0.25%
10,CCN(CC)c1ccc(C(=O)NNC(=O)CCc2nc3ccccc3c(=O)[nH]2)cc1,-0.56%
11,CN(CC(=O)Nc1cccc(F)c1)C(=O)CC1CCCC1,2.89%
12,CCOc1ccc(CN2CCN(CCCc3ccccc3)C(CCO)C2)cc1 (stereo unspecified),0.91%
13,CCN(CC(=O)NC(C)C)C(=O)c1cc(S(=O)(=O)N2CCCCC2)ccc1N1CCCCC1,-0.99%
14,O=C(CCN1C(=O)C2C3C=CC(C3)C2C1=O)Oc1ccc2ccccc2c1 (stereo unspecified),-2.31%
15,Cc1oc2c(F)c(F)c(F)c(F)c2c1S(=O)(=O)Nc1cccc(C(F)(F)F)c1,29.7% (active)
16,COc1cc(OC)cc(C(=O)N[C@H](C(=O)NNC(=O)c2ccc(Br)cc2)C(C)C)c1,13.6% (active)
17,CCOC(=O)N1CCN(C(=O)c2cn(C)c3ccc(S(=O)(=O)N(CC)CC)cc3c2=O)CC1,0%
18,S=C(NCCCc1ccccc1)Nc1ccc(Br)cc1,10.2% (active)
19,O=C(OCc1ccc(-c2ccccc2)cc1)c1cccc(O)c1,9.28%
20,CCCCOC(=O)Cn1c(=O)n(CC(=O)OCCCC)c2cc(C)ccc21,10.7% (active)
21,O=C(NN=CC=Cc1ccccc1)C(O)C(O)C(=O)NN=CC=Cc1ccccc1 (stereo unspecified),3.13%
22,CC(NC(=O)c1cc(=O)[nH]c2ccccc12)c1ccc(F)cc1F (stereo unspecified),-1.44%
23,O=C(Nc1ccc(N2CCOCC2)cc1)c1ccc(-c2ccccc2[N+](=O)[O-])o1,-2.01%
24,CCc1cccc(CC)c1NC(=S)NCc1ccc2[nH]c(C)cc2c1,-6.16%

row,SMILES,Tm shift relative to glycine control
1,COc1ccccc1N1CC(C(=O)Nc2nnc(SCC(=O)NCC3CCCO3)s2)CC1=O (stereo unspecified),0.09%
2,O=C(CNS(=O)(=O)c1cccc(C(F)(F)F)c1)Nc1ccccc1F,-1.13%
3,COc1ccc(/C=C(\C#N)c2c[nH]c3ccccc23)cc1,35.2% (active)
4,COc1ccc(NC(=O)CN(C)C(=O)/C=C/c2cn(Cc3ccccc3)nc2-c2cccnc2)cc1,-0.36%
5,COc1ccccc1-c1nnc2n1N=C(c1ccc(OC(F)F)c(OCC3CC3)c1)CS2,20.6% (active)
6,CC(C)(C)NC(=O)CN(Cc1cccs1)C(=O)CNS(=O)(=O)c1ccccc1,-2.34%
7,COC(=O)C1C(=O)NCC1c1ccc(OC)cc1 (stereo unspecified),-0.83%
8,CC(C)=CCCC1(C)C=Cc2c(ccc3c2[nH]c2cc(O)c(C)cc23)O1 (stereo unspecified),22.5% (active)
9,CN(C)S(=O)(=O)Oc1ccccc1C(=O)Nc1ccccc1Cl,-0.92%
10,CCCCOP(=O)(c1ccc(N(C)C)cc1)C(O)c1cc(OC)ccc1OC (stereo unspecified),-0.74%
11,COCCCN1C(=O)c2ccc(C(=O)OCC(=O)NCc3ccccc3OC)cc2C1=O,-0.26%
12,CCN(CC)S(=O)(=O)c1ccc(C(=O)N2CCN(C3=NS(=O)(=O)c4ccccc43)CC2)cc1,0.26%
13,CCc1ccc(NC(=O)Cn2nnc(C(=O)NCc3ccc4c(c3)OCO4)c2N)cc1,8.72%
14,COC(=O)c1cn(C)c2ccc(S(=O)(=O)N3CC(C)CC(C)C3)cc2c1=O (stereo unspecified),1.34%
15,COc1ccc(NC(=O)/C(N=Nc2cccc(S(=O)(=O)Nc3ccc(SC(F)F)cc3)c2)=C(\C)O)cc1,28% (active)
16,Cc1ccc(N2CC(C(=O)NCCS(=O)(=O)N3CCN(c4ccccc4)CC3)CC2=O)cc1 (stereo unspecified),0.09%
17,CC1=NN(C(N)=S)C(=O)C1N=Nc1cc(Cl)ccc1Cl (stereo unspecified),8.72%
18,NC(=O)CSc1c[nH]c2ccccc12,0.83%
19,CN(CC(=O)NCCc1ccc(S(N)(=O)=O)cc1)CC(=O)Nc1ccc(F)c(F)c1F,-1.98%
20,O=C(Nc1nc2ccccc2s1)c1ccc2c(c1)OCO2,12.1% (active)
21,O=S(=O)(NCCCc1ccccc1)c1ccc(Br)cc1,-5.32%
22,CC12CCC(C(=O)N(NC(=O)c3ccccc3O)C1=O)C2(C)C (stereo unspecified),2.74%
23,CC(CNc1ccc([N+](=O)[O-])cc1)NC(=O)c1ccccc1Br (stereo unspecified),2.55%
24,CC(CNC(=O)Cn1cnc2c(OCc3ccccc3)ncnc21)c1ccccc1 (stereo unspecified),16.8% (active)

row,SMILES,Tm shift relative to glycine control
1,CC(C)N1CCC(=NNc2ccc([N+](=O)[O-])cc2S(=O)(=O)N2CCOCC2)CC1,0.15%
2,CN(NC(=O)C1CC(=O)N(c2ccccc2)C1)C1=NS(=O)(=O)c2ccccc21 (stereo unspecified),-0.38%
3,O=C(O)CC/C(=N\NC(=O)c1ccc(F)cc1)c1ccc(Br)cc1,-1.55%
4,CCn1c(SCc2cccc(C(=O)O)c2)nnc1-c1ccc(Cl)cc1,-0.55%
5,O=C(O)c1ccc(/C=N/NC(=O)c2ccc(Br)cc2)cc1,-0.55%
6,NNc1nc2c(Cl)cccc2s1,-0.09%
7,COC(=O)Nc1sc2nc(C)cc(C)c2c1-n1cccc1,-4.15%
8,COc1ccc(S(=O)(=O)N2CCN(c3ncnc4c(-c5ccccc5)nsc34)CC2)cc1,-1.19%
9,Cc1c(CN2CCCC(C(=O)c3cccc(Cl)c3)C2)c(=O)n(-c2ccccc2)n1C (stereo unspecified),-0.59%
10,Cc1ccc(C2(C)NC(=O)N(CC(=O)Nc3ccccc3C(=O)N3CCCCC3)C2=O)cc1 (stereo unspecified),-1.86%
11,C/C(=N\NC(=O)c1ccc(NS(=O)(=O)c2cccs2)cc1)c1ccc2ccccc2c1,5.52%
12,CC(C)(C)N(CC#CCC(O)(c1ccccc1)C1CCCC1)CCO (stereo unspecified),14.9% (active)
13,CCOC(=O)C1=CN(Cc2ccc(Br)cc2)S(=O)(=O)N(C)C1C (stereo unspecified),16.8% (active)
14,CC(OC(=O)CNC(=O)c1cccc(F)c1)C(=O)NC1CCCCC1C (stereo unspecified),-0.43%
15,O=C1CCCC2=C1C(c1ccccc1)n1c(s/c(=C/c3cccc(F)c3)c1=O)=N2 (stereo unspecified),2.84%
16,O=C(/C(=C/c1cccc(Cl)c1)c1nc2ccccc2[nH]1)c1ccccc1,23% (active)
17,CS(=O)(=O)N(Cc1ccccc1)c1ccc(C(=O)NN=C2CCCCCC2)cc1,0.85%
18,COc1ccc(NC(=O)CN2C(=O)CSc3ccc(S(=O)(=O)N4CCC(C)CC4)cc32)cc1,-2.6%
19,O=C(O)Cc1ccc(NC(=O)Nc2cccc3ccccc23)cc1,-1.31%
20,Cc1cc([N+](=O)[O-])ccc1NS(=O)(=O)c1ccccc1,-13.4%
21,O=C(NCCCN1CCOCC1)c1cc2c(s1)CCC2,1.5%
22,CC1(NC(=O)CCS(=O)(=O)c2ccc(Cl)cc2)CCS(=O)(=O)C1 (stereo unspecified),1.08%
23,Cc1cc(C(=O)CC#N)c(C)n1CC(F)(F)F,0.49%
24,Cc1ccc(-n2ncc(C(=O)NC3CC3)c2C2CCN(C(=O)OC(C)(C)C)CC2)c(C)c1,13.4% (active)
